{"source": "paper PMC7826789", "about": "(International Journal of Molecular Sciences, 2021);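 also: KINOMEscan scanMAX binding as percent activity remaining versus control; lower means stronger binding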", "data": [{"tested_on": "TNK1", "conditions": "Compound Concentration (nM):1000", "units": {"Percent Control": "%"}, "values": [{"smiles": "Cl.O=C(Nc1ccc(Oc2ccc3[nH]c(NC(=O)c4ccco4)nc3c2)cc1)Nc1cc(C(F)(F)F)ccc1F", "note": "[GW683134A]", "Percent Control": 36}, {"smiles": "CN(C)CCNC(=O)Nc1ccc(N(C)c2ccnc(Nc3ccc(CS(C)(=O)=O)cc3)n2)cc1.Cl", "note": "[GW830900A]", "Percent Control": 39}, {"smiles": "CCn1c(-c2nonc2N)nc2c(C#CC(C)(C)O)nc(OCCNC)cc21.Cl", "note": "[GSK949675]", "Percent Control": 100}, {"smiles": "NS(=O)(=O)c1ccc(N/N=C2\\C(=O)Nc3ccc(C(=O)NCc4ccncc4)cc32)cc1", "note": "[GW300657X]", "Percent Control": 100}, {"smiles": "Cl.O=S1CCN(Cc2ccc(-c3ccc4ncnc(Nc5ccc(OCc6ccccc6)c(F)c5)c4c3)o2)CC1", "note": "[GW576924A]", "Percent Control": 100}, {"smiles": "Cl.O=C(O[C@H]1CN[C@H](C#Cc2cc3ncnc(Nc4ccc5c(cnn5Cc5ccccc5)c4)c3s2)C1)N1CCOCC1", "note": "[GSK200398A]", "Percent Control": 99}]}, {"tested_on": "TNK2", "conditions": "Compound Concentration (nM):1000", "units": {"Percent Control": "%"}, "values": [{"smiles": "CN1CCN(C(=O)c2ccc(NC(=O)Nc3ccc(N(C)c4ccnc(Nc5ccc(CS(C)(=O)=O)cc5)n4)cc3)cc2)CC1.Cl", "note": "[GW830263A]", "Percent Control": 6.5}, {"smiles": "COc1cc2ncnc(Nc3ccc4c(cnn4Cc4ccccc4)c3)c2cc1OC.Cl", "note": "[GW282449A]", "Percent Control": 77}, {"smiles": "CC1=C(C(=O)Nc2ccc3[nH]ncc3c2)C(c2ccc3ccccc3c2)CC(=O)N1", "note": "(centres unmarked) [GSK270822A]", "Percent Control": 62}, {"smiles": "O=C(Nc1n[nH]c2nc(-c3ccc(O)cc3)c(Br)cc12)C1CC1", "note": "[SB-725317]", "Percent Control": 100}, {"smiles": "CCS(=O)(=O)c1ccc(OC)c(Nc2ncc(-c3cccc(F)c3)o2)c1", "note": "[GW621970X]", "Percent Control": 90}, {"smiles": "COc1ccc2cc(-c3c(-c4ccncc4)nc(-c4ccc(S(C)(=O)=O)cc4C)n3C)ccc2c1", "note": "[SB-633825]", "Percent Control": 61}, {"smiles": "COc1ccccc1-c1cc(/C=C2\\C(=O)Nc3ncc(Br)cc32)cc(Br)c1O", "note": "[GW442130X]", "Percent Control": 100}, {"smiles": "CN(C)c1cc2c(Nc3ccc4c(cnn4Cc4ccccc4)c3)ncnc2cn1", "note": "[GW282974X]", "Percent Control": 84}, {"smiles": "COc1ccc2[nH]c3c4[nH]c5ccc(OC)cc5c4c4c(c3c2c1)C(=O)NC4=O", "note": "[GW296115X]", "Percent Control": 69}, {"smiles": "COc1cccc(-n2ncc3c(N/N=C/c4ccncc4)ncnc32)c1", "note": "[GW784752X]", "Percent Control": 100}, {"smiles": "CC1=C(C(=O)Nc2ccc3[nH]ncc3c2)C(c2ccc(Cl)c(Cl)c2)CC(=O)N1", "note": "(centres unmarked) [GSK299115A]", "Percent Control": 79}, {"smiles": "COc1ccc(COc2ccc(Cc3cnc(N)nc3N)cc2OC)cc1", "note": "[GW632580X]", "Percent Control": 77}, {"smiles": "NS(=O)(=O)c1ccc(N/N=C2\\C(=O)Nc3ccc(Cl)cc32)cc1", "note": "[GW280670X]", "Percent Control": 100}, {"smiles": "COc1cccc(-c2c[nH]c3c(N/N=C/c4ccncc4)ncnc23)c1", "note": "[GW814408X]", "Percent Control": 100}, {"smiles": "COC(=O)Nc1nc2ccc(Oc3ccc(NC(=O)Nc4cc(C(F)(F)F)ccc4F)cc3)cc2s1.Cl", "note": "[GW693917A]", "Percent Control": 95}, {"smiles": "COc1ccc2c(-c3ccnc(Nc4cccc(OC(F)(F)F)c4)n3)cnn2n1", "note": "[GW810372X]", "Percent Control": 100}, {"smiles": "NS(=O)(=O)c1ccc(N/N=C2\\C(=O)Nc3ccc(-c4cnco4)cc32)cc1", "note": "[GW276655]", "Percent Control": 66}, {"smiles": "Cl.c1ccc(Cc2nc3ccc(Nc4ncnc5ccccc45)cc3[nH]2)cc1", "note": "[GR269666A]", "Percent Control": 100}, {"smiles": "C/C(Nc1ccc(S(N)(=O)=O)cc1)=C1/C(=O)Nc2ccccc21", "note": "[GW335962X]", "Percent Control": 100}, {"smiles": "COc1cc(N2CCN(C(C)C)CC2)ccc1Nc1nc(Nc2ccc(F)cc2C(=O)NC[C@@H](O)CO)c2cc[nH]c2n1", "note": "[GSK1392956A]", "Percent Control": 67}, {"smiles": "Nc1ncnc2occ(-c3ccc(NC(=O)Nc4cc(C(F)(F)F)ccc4F)cc3)c12", "note": "[GW770249X]", "Percent Control": 100}, {"smiles": "CC(C)COC(=O)c1ccc2c(c1)/C(=C/Nc1ccc(S(N)(=O)=O)cc1)C(=O)N2", "note": "[GW416981X]", "Percent Control": 100}, {"smiles": "Cl.O=C(Nc1ccc(Oc2ccc3[nH]c(NC(=O)c4ccccc4)nc3c2)cc1)Nc1cc(C(F)(F)F)ccc1F", "note": "[GW709042A]", "Percent Control": 100}, {"smiles": "CCc1ccc(Oc2nccc(-c3c(-c4ccc(F)cc4)ncn3C3CCNCC3)n2)cc1", "note": "[SB-242719]", "Percent Control": 82}, {"smiles": "COc1cc(C)c(N(C)C(=O)CN(C)C)cc1Nc1nc(Nc2cccc(F)c2C(N)=O)c2cc[nH]c2n1", "note": "[GSK2219385]", "Percent Control": 100}, {"smiles": "NS(=O)(=O)c1ccc(Nc2ncc(-c3ccccc3)o2)cc1", "note": "[GW572399X]", "Percent Control": 100}]}]}
